# Abeta rescue = A-beta toxicity reversal in yeast; yeast expressing A-beta42, growth rescue, OD600, 48 h; response scale: 0% DMSO, 100% iron-clioquinol control; Potency, µM (doses to about 46.1 µM), actives largely listed as activators; AID 1347071; actives 0.063% (n = 410,000); further: potency means the concentration at half of the fitted maximal effect; nearly all actives have a fitted effect of over 55% in size
#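 Yeast A-beta toxicity model in growth medium with pinned compounds, 48 h at 30 C; growth read as absorbance at 600 nm. Normalized to FeCl3/clioquinol equimolar mix (positive) and DMSO (negative).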
# pAkt inh = blocks phosphorylation of Akt | Neuro2A IGF-stimulated pAkt S473 HTRF, 20 min; active compounds read low | activity change, % for hits at 50 µM | actives 0.32% (n = 360,000) | AID 651550; in the data active means activity change below about -80%; inconclusive means mostly about -51% to -80%; further: on the % scale 0 is the no-effect control and ±100 the full control effect
#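 Neuro2A cells in DMEM with 0.5% FBS, overnight at 37 deg C, given compound at single 50 µM final, then IGF (6 nM final) for 20 min at 37 deg C. Lysed; phospho-Akt Ser473 by HTRF after 24 h, 665/615 ratio.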
# TDP-43 yeast inh = inhibitors of TDP-43 toxicity in yeast. AID 652104. actives 1.8% (n = 410,000). TDP-43 expressing yeast growth rescue, BacTiter-Glo, 24 h. Potency, µM (titrated, usually from 46.1 µM), without a hit: top-dose growth rescue (activation), usual class: activators; further: potency means the concentration at half of the fitted maximal effect; % of control where 0% means no effect; nearly all actives have a fitted effect of over 50% in size
#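 Yeast expressing TDP-43 (pregrown in raffinose, seeded at OD600=0.02 in galactose medium) exposed to compounds 24 hr at 30 deg C. Growth read by BacTiter-Glo luminescence; rescue of toxicity appears as increased signal.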
# FUS yeast rescue = suppressors of FUS proteinopathy in yeast | Potency, µM (highest dose often 76.6 µM), actives largely listed as activators | S. cerevisiae FUS-expressing, growth rescue, OD600, 24 h | actives 0.24% (n = 390,000);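 further: potency means the concentration at half of the fitted maximal effect; plate controls were DMSO vehicle for no effect and reference control for full effect; nearly all actives have a fitted effect of over 55% in size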
#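 Galactose (2%) drives FUS expression in yeast precultured in raffinose; seeding density OD 0.005. Test compounds incubated 24hr at 30C and 99% humidity before absorbance at 600 nm was measured.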
# aSyn rescue = inhibitors of alpha-synuclein toxicity in yeast; Yeast expressing alpha-synuclein, growth rescue, BacTiter-Glo, 24 h; Potency, µM (titrated, usually from 46.1 µM), for the others: top-dose growth rescue (activation), most hits filed as activators; actives 0.14% (n = 370,000); AID 652106; further: potency means the concentration at half of the fitted maximal effect; % of control where 0% means no effect; nearly all actives have a fitted effect of over 65% in size
#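 Screening used galactose-induced yeast with toxic alpha-synuclein levels, exposed to compound for 24 hr at 30 deg C. Cell growth, read with BacTiter-Glo luminescence, gave the measured signal.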
# An asterisk follows results filed as active; i = inactive; ? = inconclusive; . = no result given; [ ] = another dose, or the depositor's remark. An excerpt weighted towards active compounds, which were near 2.3% of everything screened. Unless noted, the call rests on the fitted dose curve; in most records, active means well fitted curve in the direction sought with a large enough effect; inconclusive means small, poorly fitted or top-dose-only effect, or another doubt; inactive means no such curve, though single readings can be large; an effect the other way counts as inactive or inconclusive.
SMILES,Abeta rescue,pAkt inh,TDP-43 yeast inh,FUS yeast rescue,aSyn rescue
CCOC(=O)C1CCN(C(=O)C2COc3ccccc3C2)CC1 (centres undefined),i,.,-4.0%,i,.
O=C(CCc1c[nH]c2ccccc12)OCc1cccc([N+](=O)[O-])c1,11.2µM*,i,?,i,16.3%
Cc1ccc(C)c(NC(=O)C2CCCN(S(=O)(=O)c3cccc4nsnc34)C2)c1 (centres undefined),i,.,10.9%,i,.
CCOc1ccc(CNC(=O)c2ccc3c(Cl)c4c(nc3c2)CCCC4)cc1,i,.,11.2µM*,i,.
Cc1nn(C(C)(C)C)c(OC(=O)C(C)(C)C)c1Sc1ccccc1,i,.,2.1%,i,.
O=C(Cn1nc(-c2ccc(Cl)cc2)c2ccccc2c1=O)Nc1cccc(C(F)(F)F)c1,i,.,0.0%,i,.
CCCCNC(=O)C[C@@H]1C[C@@]2(C(=O)OCC)CCCC=C2N(CCC2=CCCCC2)C1=O,i,i,35.5µM*,i,-0.2%
Cc1ccc(OCC(=O)NNC(=S)NC(=O)c2ccc(Br)o2)c(C)c1,?,i,?,i,?
CNC(=O)c1ccc(-c2sc3nc(N4CCOCC4)c4c(c3c2N)CC(C)(C)OC4)o1,i,i,17.5%,i,-1.5%
CCc1ccc(S(=O)(=O)c2nnn(-c3cccc(C)c3)c2N)cc1,i,.,22.4µM*,i,.
O=C(NCc1ccccc1)c1nc2ccccc2s1,i,i,22.4µM*,i,-18.7%
CCCCOc1ccc(C(=O)Oc2ccc(C)nc2)cc1,i,i,-8.4%,i,-12.9%
COC(=O)C(=Cc1ccccc1[N+](=O)[O-])C(=O)OC,i,i,15.8µM*,i,0.1%
COc1ccc(CNC(=O)c2nn(-c3ccccc3C)nc2CO)cc1,i,.,?,i,.
Cc1ccc2c(c1)[C@H]1[C@H](CO2)[C@H](c2ccccc2)[C@]2(C)C(=O)Nc3ccc(F)cc3C(=O)N12,i,i,-9.5%,i,-5.1%
Cc1ccc(-c2nn(-c3ccccc3)cc2C=C2C(=O)CC(C)(C)CC2=O)cc1,i,i,-20.0%,i,-0.9%
Cc1ccc(C(=O)C(OC(=O)CNC(=O)COc2ccccc2C)c2ccccc2)cc1 (centres undefined),.,.,.,.,-0.6%
CCOC(=O)c1cc(-c2ccc(OC)c(S(=O)(=O)N3CCN(c4ccccc4)CC3)c2)on1,i,.,21.6%,i,.
CCCCOc1cccc(C2(C(=O)O)CCCC2)c1,i[9.22 µM],i,20µM*,i,9.7%
CC1CN(C(=O)CCC(=O)NCc2ccc(F)cc2)c2cc(Cl)ccc2O1 (centres undefined),i,.,-20.1%,i,.
COc1ccccc1N1CCN(S(=O)(=O)c2c(C)sc3ncn(CC(=O)Nc4ccc(C(C)C)cc4)c(=O)c23)CC1,i,.,0.5%,i,.
O=C(Nc1cccc(OC(=O)c2ccc(Br)o2)c1)c1ccccc1,i,i,22.4µM*,i,-6.6%
CCOC(=O)CSc1nnc(CNc2ccc(Cl)cc2)n1-c1ccccc1,i,i,?,i,27.4%
COc1ccc(C)cc1NC(=O)c1ccc2c(c1)nnn2C1CCCC1,i,.,-2.0%,i,.
Cc1ccc(NC(=S)c2ccccc2)cc1,i,i,11.2µM*,i,-2.1%
SMILES,Abeta rescue,pAkt inh,TDP-43 yeast inh,FUS yeast rescue,aSyn rescue
CCOc1ccc(C(C(=O)NC2CCCC2)N(CCCO)C(=O)c2ccc(-c3ccccc3)[nH]2)cc1 (centres undefined),i,i,-13.1%,35.5µM*,0.3%
Cc1cc(NC(=O)c2ccc(F)cc2)n(-c2ccccn2)n1,i,i,15.8µM*,i,1.7%
COc1ccccc1NC(=O)CSc1ncn(-c2ccccc2)n1,i,i,10µM*,.,6.3%
CCc1c(C)c2cc3c(c(C)c2oc1=O)OCN(CCc1ccc(OC)c(OC)c1)C3,i,.,-6.1%,i,.
CCCCN(CC)C(=O)c1c[nH]c2ccc(S(=O)(=O)N(C)c3ccc(Cl)cc3)cc2c1=O,i,.,19.3%,i,.
CC(C)(C)C(=O)OCc1cc(=O)n2nc(C3CC3)sc2n1,i,.,2.1%,i,.
CC(C)(C)c1cnnn1-c1ccc(C=O)cc1,i,i,-16.2%,i,8.0%
CCOc1ccc(-n2c(Cc3ccccc3)nnc2SCc2nc(-c3cccs3)no2)cc1,i,.,5.1%,i,.
CN(C)S(=O)(=O)c1ccc(Nc2ccc(-c3ccc4c(c3)OCCO4)nn2)cc1,i,i,-6.3%,i,-0.7%
CCCC(=O)n1nc(-c2ccco2)nc1SCc1ccccc1,i,i,?,i,-8.7%
COc1ccc(Cl)cc1NC(=O)CN(c1cccc(C)c1C)S(=O)(=O)c1ccccc1,i,.,15.4%,22.4µM*,.
C/C(N)=C(/C#N)C(=O)CSc1nc2ccccc2c(=O)n1Cc1ccc(F)cc1,12.6µM*,i,10µM*,i,12.7%
O=C(CSc1c2c(nc3ccc(Cl)cc13)CCCC2)N1CCN(c2cccc(Cl)c2)CC1,i,.,15.8µM*,?,.
COc1cccc(Cn2c(CNS(=O)(=O)c3ccc(C(C)(C)C)cc3)nc3cccnc32)c1,i,.,-7.5%,?,.
Cc1nc(Sc2ccccc2)c(C#N)c(C)c1[N+](=O)[O-],?,i,7.08µM*,i,1.2%
CC(C)(Cc1cc(CC(C)(C)C(=O)O)cc(C(C)(C)C)c1)C(=O)O,i,i,35.5µM*,i,3.3%
Cc1cc(C)c(COc2ccc(/C=N/n3c(C)n[nH]c3=S)cc2)c(C)c1,?,i,20µM*,i,1.0%
Cc1cccc(C(=O)N2CCC(=O)N(C(COCc3cccc(Cl)c3)Cc3ccccc3)CC2)c1 (centres undefined),i,i,?,?,26.9%
CCOc1ccc(OCC)c(NS(=O)(=O)c2c(C(=O)N3CCCCCC3)c(C)n(C)c2C)c1,i,.,17.2%,?,.
COc1ccc(C)cc1NC(=O)C1CCN(S(=O)(=O)Cc2ccccc2)CC1,i,.,17.6%,i,.
COc1cccc2cc(-c3nc4ccccc4o3)c(=O)oc12,i,i,3.16µM*,i,3.16µM*
O=c1oc2c(CN3CCOCC3)c(O)ccc2cc1-c1ccc(Cl)cc1,i,.,12.6µM*,i,.
CCOC(=O)c1c(C)nc2sc3c(=O)n(-c4ccc(C)cc4)cnc3c2c1-c1ccc(OC)cc1,i,-109.7%*,8.2%,i,-5.9%
CC1=NN(/C(=N\c2nnc(C)s2)Nc2ccc(C(C)(C)C)cc2)[C@H](c2ccc(C)cc2)S1,i,i,35.5µM*,?,-0.1%
O=C(NC1CCCC1)C(c1ccncc1)N(CCCN1CCOCC1)C(=O)c1ccc(-c2ccccc2)[nH]1 (centres undefined),i,i,-7.2%,i,0.9%
COc1cccc(NC(=O)N2CCc3nc(Nc4cc(Cl)cc(Cl)c4)ncc3C2)c1,?,i,15.8µM*,28.2µM*,?
